Measurements published in PubChem BioAssay AID602440 (Sanford-Burnham Center for Chemical Genomics, 2012).
Screen size: about 360,000 compounds; about 2,300 (0.64%) were called active. The entries come from a sample that favours actives as a whole. Values without a mark were called inactive. Cut-off read from the data, not from the text of the source: active = inhibition mostly above about 40% (no sharp cut-off); inactive = mostly below about 27%.

What follows are molecules tested against Sentrin-specific protease 8 (Homo sapiens) (UniProt Q96LD8) (assay: human SENP8 protease inhibitors, primary screen, biochemical, fluorescence, Nedd8 protein substrate, uHTS (AID 602440)). Settings: recombinant SENP8, Nedd8 substrate fluorescence; at 20 µM; active compounds read high.
Sentrin-specific protease 8 (Homo sapiens), sequence (Q96LD8 whole entry, looked up): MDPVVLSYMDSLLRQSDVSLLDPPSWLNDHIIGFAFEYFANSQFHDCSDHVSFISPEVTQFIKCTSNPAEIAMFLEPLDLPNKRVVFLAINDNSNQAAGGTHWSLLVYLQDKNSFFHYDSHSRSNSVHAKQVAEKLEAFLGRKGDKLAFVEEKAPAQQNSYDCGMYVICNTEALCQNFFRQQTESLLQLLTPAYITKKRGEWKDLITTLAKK

SMILES	inhibition
COc1cccc(-c2nn(-c3ccccc3)cc2/C=C(\C#N)C(=O)NCCCn2ccnc2)c1	-266%
Cc1ccc(S(=O)(=O)N[C@H](CO)C(C)C)cc1	11.7%
Cc1cc(NC(=O)COC(=O)COc2ccc(Cl)cc2C)c([N+](=O)[O-])cc1C	7.4%
CN(C)S(=O)(=O)c1cccc(-c2nn(-c3ccccc3)cc2/C=C2\SC(=S)N(CC(=O)O)C2=O)c1	44% (active)
Cc1ccc(-n2nc3c(=O)n(C(C)C(=O)NCc4ccc5c(c4)OCO5)nc(C)c3c2C)cc1 (stereo unspecified)	3.2%
CC1(C)C2CCC1(C)C(OC(=O)CCn1ccnc1)C2 (stereo unspecified)	22.1%
Cc1c(NS(=O)(=O)c2cccc(C(=O)Nc3ccc(SC(F)F)cc3)c2)c(=O)n(-c2ccccc2)n1C	-1.9%
CCCCNC(=S)N/N=C1\CCCCc2ccccc21	21.8%
C=CCOc1ccc(/C=C2\SC(=S)N(CCC(=O)O)C2=O)cc1	40.8% (active)
O=C(Nc1ccc2c(c1)[C@@H]1C[C@@H](CC(=O)N3CCCCC3)O[C@@H](CO)[C@@H]1O2)NC1CCCCC1	15.5%
C/C(N)=C(/C#N)C(=O)COC(=O)c1cc(-c2cccc(Br)c2)nc2ccccc12	-25.4%
COc1ccc(CCNC(=O)COC(=O)C2CC2C)cc1 (stereo unspecified)	9.7%
Cc1ccc2c(=O)cc(C(=O)NCCc3ccc(S(N)(=O)=O)cc3)oc2c1C	12.8%
Cc1cccc(N2CC(C(=O)Nc3ccccc3N3CCCC3)CC2=O)c1C (stereo unspecified)	14.3%
N#Cc1cccc(NC(=O)CN2CCCCCC2)c1	7.3%
Cn1c2c(c(=O)n(C)c1=O)C(c1cccc([N+](=O)[O-])c1)Nc1ccccc1O2 (stereo unspecified)	22.9%
Cc1cccc(N2CCN(c3ccc(C(N)=O)cc3[N+](=O)[O-])CC2)c1C	15.7%
Cc1cc(-c2ccccc2)nc(N2CCC(C(=O)NC34CC5CC(CC(C5)C3)C4)CC2)n1	-325%
C#CCOc1ccccc1/C=C1/C(=O)ON=C1C	13.5%
CCN(C(=O)COc1cccnc1[N+](=O)[O-])C1CCS(=O)(=O)C1 (stereo unspecified)	11.8%
CCCc1cc(=O)[nH]c(SCC(=O)c2c(N)n(CC(C)C)c(=O)n(C)c2=O)n1	2.3%
Cc1cccc(S(=O)(=O)N(C)C[C@H]2OCc3cnnn3CCCC(=O)N([C@@H](C)CO)C[C@H]2C)c1	14.1%
COc1ccc(C(=O)N(CCN2CCOCC2)CC(=O)NC2CCCC2)cc1OC	-1.7%

SMILES	inhibition
Cc1cc(C)nc(N/N=C/c2ccc([N+](=O)[O-])o2)n1	45.8% (active)
COc1ccc(NC(=O)CCNS(=O)(=O)c2ccc3c(c2)c(=O)n(C)c(=O)n3C)cc1OC	9.5%
O=C(c1cc2cc(Br)cc(Br)c2oc1=O)N1CCOCC1	-4.2%
CCN(CC)c1ccc(S(=O)(=O)N2CCCCC2)cc1NC(=O)C1=COCCO1	5.2%
CC(C)C(NC(=O)c1c(F)cccc1F)C(=O)NCc1ccncc1 (stereo unspecified)	-7.7%
Cc1ccc(N(C(=O)c2ccc(S(=O)(=O)N(C)C)cc2)C2C=CS(=O)(=O)C2)cc1 (stereo unspecified)	9.3%
Cc1cc(NC(=O)CN2C(=O)NC(CCc3ccccc3)C2=O)no1 (stereo unspecified)	12.2%
CCCCNS(=O)(=O)CCNCc1ccccc1OC	5.2%
CC(=O)NNc1cc(=O)c2c(=O)n(C)c(=O)n(C)c2[nH]1	15.9%
COc1ccc(-c2[nH][nH]c(=O)c2NC(=O)c2ccc([N+](=O)[O-])cc2)cc1	60.2% (active)
CN(Cc1ccccc1)C(=O)CCNC(=O)Cn1cnc2ccccc2c1=O	16.4%
Oc1c(CN2CCOCC2)ccc(CN2CCOCC2)c1O	79% (active)
COc1ccc(NC(=O)CSc2nnnn2-c2cccc(OC)c2)cc1	10.5%
CCc1[nH]nc(C(=O)N2CCCC(CO)(Cc3ccc(F)cc3F)C2)c1C (stereo unspecified)	3.5%
Cc1c(CC(=O)N2CCN(C(=O)C3COc4ccccc4O3)CC2)c(=O)oc2c(O)c(O)ccc12 (stereo unspecified)	-291%
O=C1OCCN1C(=O)[C@H]1[C@H](c2ccc(Cl)cc2)C(c2cccc(Cl)c2)=NN1c1ccc(Br)cc1	-366%
Clc1ccc(C2[C@H]3CN(CC4CCCCC4)[C@H](c4ccccc4)C34CC2(c2cccnc2)C4)cn1 (stereo partly specified)	7.6%
CCOc1ccc(S(=O)(=O)N2CCN=C2Cc2ccccc2)cc1C	23.3%
COc1ccc(-c2c(NC(=O)c3ccco3)oc3ccc(Cl)cc3c2=O)cc1	-71.5%
CN(C)c1ccc(/C=C2\NC(=S)N(Cc3ccccc3)C2=O)cc1	46.7% (active)
O=C(O)CC1S/C(=N\N=C/c2ccccc2O)N(c2ccc(O)cc2)C1=O (stereo unspecified)	-14.4%
NN=C(NN=Cc1ccccc1)c1ccccc1	49.4% (active)
COC(=O)C1=C(C(=O)OC)C(c2cc([N+](=O)[O-])ccc2O)c2sc(=O)[nH]c2S1 (stereo unspecified)	38.8%

SMILES	inhibition
Cc1ccc(F)cc1NC(=O)c1cccc(N(C)C)c1	-82.7%
Cc1ccc(N=Nc2c(C)[nH]n(-c3ccccc3)c2=O)cc1	35.1% (active)
O=c1[nH]c2ccccc2s1	44.5% (active)
COc1cccc2c1C(=O)c1c(O)c3c(c(O)c1C2=O)CC(O)(C(C)=NNC(=O)c1ccc(Cl)c(Cl)c1)CC3OC1CC(N)C(O)C(C)O1 (stereo unspecified)	46.6% (active)
COc1cc(C(=O)NC2CCN(Cc3ccccc3)CC2)cc(Cl)c1OC(C)C	3.3%
Nc1c(C(=O)c2cccs2)sc2nsc(SCCN3CCCCC3)c12	16.8%
CCCN1C(=O)C(Cc2nc3ccccc3c(=O)n2-c2ccccc2)c2cc(C)ccc21 (stereo unspecified)	12.4%
Cc1ccc(NC(=S)N(CCCN2CCCC2)Cc2cccn2Cc2ccc(Cl)cc2)cc1	14.9%
CN1CCN(CC(=O)C23CC4CC(CC(C4)C2)C3)CC1	8%
CCOC(=O)CNC(=O)CN1C(=O)CCSc2ccccc21	16.5%
CN1CCN(/N=C2/C(=O)Nc3ccc([N+](=O)[O-])cc32)CC1	23.5%
CCOc1ccc(C(C)NC(=O)CN2C(=O)NC3(CCCCC3)C2=O)cc1OCC (stereo unspecified)	4.1%
CCN(CC)CCOC(=O)c1ccc(NC(=O)CNC(=O)c2ccccc2)cc1	7%
CCCCN(CC(=O)NC(C)(C)C)C(=O)C(=O)Nc1ccc2c(c1)OCCO2	17%
Cc1ccc2c(c1)-c1c(ssc1=S)C(C)(C)N2C(=O)CN1C(=O)c2ccccc2C1=O	50% (active)
Cn1c(C(=O)O)ccc1S(=O)(=O)N(Cc1ccccc1)Cc1ccccc1	-7%
C/C=C/C=C/C(=O)O	11.5%
Cc1cc([N+](=O)[O-])ccc1NCc1cccc([N+](=O)[O-])c1	29.2%
CCOC(=O)N1CCN(c2c(NCCCN3CCCC(C)C3)c(=O)c2=O)CC1 (stereo unspecified)	21.3%
COc1cc(C(C(=O)NC2CCCC2)N(C(=O)c2ccco2)c2ccccc2C(C)=O)cc(OC)c1OC (stereo unspecified)	10.1%
CCc1ccc(-c2nnn(Cc3nn[nH]n3)n2)cc1	41.5% (active)
Cc1ccc(NC(=O)CCN2C(=O)c3ccccc3C2=O)cc1C	14.4%
CCC(C)CN1CCC(CO)(Cc2ccccc2Cl)CC1 (stereo unspecified)	1.5%

SMILES	inhibition
CCCCN1CC(C)(C)[C@H](CC(=O)Nc2ccc(Br)cc2)C1=O	15.8%
COC(=O)C1=C(C(=O)c2ccc(C)cc2)C(c2ccccc2)n2nnnc2N1 (stereo unspecified)	44.3% (active)
COc1cccc(N(Cc2nnc3n2CCCCC3)C(=O)Nc2ccccc2F)c1	9.7%
CC(C)c1ccc(NC(=O)[C@@H](NC(=O)N2CC(=O)Nc3ccccc32)C(C)C)cc1	8.3%
CCOC(=O)c1c(C)[nH]c2c1-c1ccccc1C(=O)C2=O	121% (active)
CC1(C)Cc2cccc(OCC(=O)Nc3nccs3)c2O1	42.4% (active)
C/C(=N\Nc1ccccc1)c1cccs1	-20.5%
O=C1c2ccccc2C(=O)C1c1ccccc1	4.5%
COCC1CCCN(Cc2cn[nH]c2-c2cc3ccccc3o2)C1 (stereo unspecified)	9.9%
Cc1ccc(NS(=O)(=O)c2ccc3c(c2)oc(=O)n3C)c(C)c1	12.2%
CCn1c(O)c(N=NC(=O)c2cccc(S(=O)(=O)N3CCCCC3)c2)c2ccccc21	28%
COc1ccc(CNC(=O)CN(C(=O)c2csnn2)c2cnc3ccccc3c2)cc1	-222%
COc1ccc(C(=O)CCc2ccccc2O)c(OC)c1	9.3%
Cc1ccc(NC(=O)CN(C)C(=O)c2cccc(S(=O)(=O)N3CCCC3)c2)cc1	18.7%
O=[N+]([O-])c1ccccc1NCc1ccccc1Cl	46.6% (active)
CCN1CCC2(CC1)N=C(c1ccc(F)cc1)C(=S)N2C(=O)c1ccc(C)cc1	48.7% (active)
CCn1c(CNC(=O)c2cc(OC)c(OC)c(OC)c2)cc2cc(C)ccc21	-19.2%
CCN1C(=O)C(CC(=O)Nc2cc(C)ccc2C)SC1=Nc1ccc(S(N)(=O)=O)cc1 (stereo unspecified)	13.6%
N#CC1(C#N)C(C(=O)C23CC4CC(CC(C4)C2)C3)C12CCOCC2 (stereo unspecified)	2.5%
COc1cc(N2CCCC2)c(OC)cc1/C=C(/C#N)c1cccc(Br)c1	75.3% (active)
COC(=O)c1ccccc1NC(=O)c1cncc(Br)c1	3.1%
CC(C)c1ccc(S(=O)(=O)N2CCN(C(=O)c3ccc(N4CCCC4)c([N+](=O)[O-])c3)CC2)cc1	11.9%
